BaF3 parental – parental Ba/F3 cell viability inhibition, counter-screen for JAK2V617F inhibitor project, murine pro-B, CellTiter-Glo luminescence; inhibition, % at 5.6 µM; AID 1486, 2009; CellTiter-Glo ATP luminescence; 220,000 compounds, 1.1% hits;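 active = inhibition above a per-campaign cutoff, the mean inhibition of all tested compounds plus 3 SD, cut at about 27% in these data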
IEC-6 tox – cytotoxicity in IEC-6 intestinal epithelial cells, primary screen, cytotoxicity control for KLF5 inhibitor project, cell-based, luminescence. 290,000 compounds, 0.78% hits. IEC-6 cytotoxicity, luminescence viability. inhibition, % at 5 µM; in the data active = inhibition above about 22%
aSyn 5UTR inh – MLPCN primary screen, SNCA 5' untranslated region. AID 1813, 2009. inhibition, % (tested at 7.5 µM). 300,000 compounds, 0.82% hits. alpha-synuclein 5'UTR reporter, inhibitor activity; in the data active = inhibition above about 60%;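 note: H4 neuroglioblastoma cells stably carrying SNCA 5'UTR luciferase fusion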
APP transl inh – inhibitors of APP translation via 5'UTR reporter, primary screen, APP 5'UTR luciferase, SH-SY5Y cells; SH-SY5Y APP 5'UTR-luciferase reporter, luminescence; inhibition, % at 2 µM; 190,000 compounds, 0.82% hits; AID 1285, 2008;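 active = inhibition above a set limit, derived from the sample mean plus 3 SD, cut at about 45% in these data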
Ba/F3 V617F tox – reduced viability of JAK2V617F-dependent Ba/F3 cells, primary screen, JAK2V617F inhibitor project, cell-based, Ba/F3 EpoR-JAK2V617F, luminescence; ATP luminescence; inhibition, % at 5.6 µM; 220,000 compounds, 1.1% hits; AID 1446, 2008;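 active = inhibition above the campaign mean plus 3 SD over all tested compounds, cut at about 24% in these data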;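 note: cytokine-independent growth of Ba/F3 cells driven by EpoR plus mutant JAK2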
KLF5 inh – KLF5 expression inhibitors, primary screen, DLD-1 cells, luminescence. AID 1700, 2009. 290,000 compounds, 0.23% hits. inhibition, % at 5 µM. DLD-1 KLF5 promoter-luciferase reporter;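 active = inhibition above a per-plate limit of that plate's mean compound inhibition plus 3 SD, cut at about 60% in these data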;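 note: higher means less KLF5 promoter-driven luciferase light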
A number is an active result; n = inactive; x = no result given. A selection: hits, their analogues and other compounds. The true share with any hit is near 2.2%.

SMILES | BaF3 parental | IEC-6 tox | aSyn 5UTR inh | APP transl inh | Ba/F3 V617F tox | KLF5 inh
O=[N+]([O-])c1ccc(NCc2ccccc2)nc1 | 75 | n | n | n | 32 | n
FC(F)Sc1ccc(-n2cc(-c3ccc(Cl)cc3)[n+]3c2CCC3)cc1 | 36.5 | n | n | n | 24.6 | n
CCCCCCCNC1=CC(=O)CC(c2ccco2)C1 (configuration not stated) | 38 | n | n | n | 29 | n
CN(C)CCNc1ncnc2c1sc1nc(N3CCOCC3)c3c(c12)CC(C)(C)SC3 | n | n | 72 | n | n | n
COc1ccc(N2CCN(Cc3cc(=O)oc4cc(-c5ccccc5)c(O)cc34)CC2)cc1 | n | n | 73.1 | n | n | n
CCC(C(=O)Nc1ccc([N+](=O)[O-])cn1)c1ccccc1 (configuration not stated) | x | n | n | x | x | n
CCc1cc2c(=O)n(Cc3ccco3)c(SCc3c(C)noc3C)nc2s1 | n | n | n | 50 | n | n
Clc1ccc(COc2cccc(CNCc3ccncc3)c2)cc1 | 38 | n | n | n | n | n
CCC(C)NCCOCCOc1ccc(Cl)c(C)c1C (configuration not stated) | n | n | n | n | n | n
C=CCn1c(SCc2ccc(C#N)cc2)nnc1-c1ccc(C)cc1 | n | n | n | n | n | n
CCOC(=O)Cc1nnc(NC(=O)c2ccccc2OC)s1 | n | n | n | n | n | n
CN(C)C(=O)CSc1nnc(-c2ccc(S(=O)(=O)N3CCCC3)cc2)n1C | x | n | n | x | x | n
CCc1n(CC(O)COCC2CC=CCC2)c2ccccc2[n+]1C (configuration not stated) | 35 | n | n | n | 26 | n
CCC(=O)Nc1nc2ccccc2n1Cc1ccc(Cl)cc1 | n | n | 72.0 | n | n | n
O=C(CNc1ccccc1)N/N=C/c1ccc([N+](=O)[O-])cc1 | n | n | n | n | n | n
COc1ccc(-c2coc3cc4oc(=O)c5ccccc5c4cc23)cc1F | n | n | 81 | 96 | n | n
COc1ccc(CCC(=O)NCCS(=O)(=O)N2CCN(c3ccc(OC)cc3)CC2)cc1 | x | n | n | x | x | n
COc1ccc(NS(=O)(=O)c2ccc(Oc3ncccn3)cc2)cc1 | n | n | n | n | n | n
CN1CC(C(=O)O)Cc2c1ccc1ccccc21 (configuration not stated) | n | n | n | x | n | n
COc1ccc(O)c(CN2CCCC(N3CCc4ccccc4C3)C2)c1 (configuration not stated) | x | n | n | x | x | n
O=C(Oc1c(CN2CCOCC2)cc(Cl)c2cccnc12)c1ccccc1F | n | n | 106 | 75 | n | n
O=c1c2c(nc3c(-c4cccc(Br)c4)c[nH]n13)CCCC2 | n | n | 68.7 | n | n | n
Cc1sc2ncnc(NCc3ccccc3)c2c1C | 35 | n | n | n | n | n
O=C(c1ccccn1)N(Cc1ccco1)C1(C(=O)NC2CCCC2)CCCCC1 | 45 | n | n | n | n | n
COc1ccc(-c2nnc(SCc3nc4ccccc4c(=O)[nH]3)o2)cc1 | 52.6 | n | n | x | n | n
SMILES | BaF3 parental | IEC-6 tox | aSyn 5UTR inh | APP transl inh | Ba/F3 V617F tox | KLF5 inh
COc1cc2cc(C(=O)Nc3ccc4c(c3)OCCO4)[nH]c2cc1OC | x | n | n | x | x | n
S=C(Nc1ccccc1)Nc1nc2ccccc2n1CCOc1ccc(Cl)cc1 | n | n | n | n | n | n
CC1=C([N+](=O)[O-])C(c2cccc(Br)c2)C2=C(N1)c1ccccc1C2=O (configuration not stated) | 76 | 77 | 90 | 86 | 77 | n
O=C(Nc1cccs1)Nc1c(F)cc(F)cc1Br | n | n | n | n | n | n
O=C(Nc1ccc(NC(=O)c2ccccc2)nc1)c1ccncc1 | n | n | n | n | n | n
O=C(Nc1cc(Cl)ccc1C(=O)O)c1ccc(CN2C(=O)c3ccccc3C2=O)cc1 | x | n | n | x | x | n
O=C(Nc1ccc(Cl)c(Cl)c1)Nc1ccccc1C(=O)O | 45 | n | n | n | n | n
Nc1[nH]n(-c2ccccc2)c(=O)c1N=Nc1ccc2c(c1)OCCO2 | n | n | n | n | n | n
O=S(=O)(NCc1ccccc1)c1ccc(NC(=S)NCc2ccco2)cc1 | x | n | n | x | x | n
COc1ccccc1NS(=O)(=O)c1ccc2ccccc2c1 | x | n | n | x | x | n

Screening results: PubChem, several laboratories
